62 compounds from PubChem BioAssay AID1745847 (National Center for Advancing Translational Sciences (NCATS), 2022) can be followed below.

Hit rate of the full screen: of about 2,100 compounds, about 670 (32%) were called active. Another 50% or so got no clear call; they are omitted. The list shows a part of the results. Values without a mark were called inactive. Calls follow the shape of the dose curve; as a rule, active = well fitted inhibition curve with a large enough effect; inconclusive = small, poorly fitted or top-dose-only effect; inactive = no such curve, though single readings can be large or run the other way.
% is scaled to controls: 0 for no effect and ±100 for the full control effect; potency is read from the fitted curve at half-maximal effect.

The nature of this assay: CMV-Luciferase Counterscreen for Inhibitors of ATXN expression. Also: nearly all actives have a fitted effect of over 55% in size. The settings on record: HEK-293 CMV-luciferase reporter, luminescence, 24 h; series mostly up to 57.5 µM; activity change, negative = inhibition: at the top concentration. On the technique in general: The purpose of a counterscreen is to sort out artefacts and off-target activity.
Turning to `c1cc2c(cc1-c1cnc3n1CCC3)OCCO2`, the “activity change, negative = inhibition” value is 59.6%. Regarding `COc1ccccc1CNc1nc(NCc2cccc(OC)c2OC)c2sccc2n1`, the Potency was 17.8 µM (active). On the same count and under the same terms, then `CC(=O)Oc1ccc(N(C(C)=O)S(=O)(=O)c2ccc(C)cc2C)c2ccccc12`, with 17.8 µM (active). Turning to `Cc1cc(/C=N/n2cnnc2)c(C)n1-c1ccc(OCc2ccc(Cl)cc2Cl)cc1`, the Potency is 12.6 µM (active). For the compound `O=c1c2ccccc2sc2nc(CCl)nn12`, the activity change, negative = inhibition is -24% [at 11.4 µM]. In the case of `CCOC(=O)COc1ccc(Br)cc1/C=C/c1[nH]c(=O)[nH]c(=O)c1[N+](=O)[O-]`, the activity change, negative = inhibition was 3.24% [at 11.4 µM].

For `O=C(c1ccc(-c2nnc(Nc3cccc(Cl)c3)c3ccccc23)cc1)N1C[C@H]2C[C@H](C1)c1cccc(=O)n1C2`, the activity change, negative = inhibition is 46% [at 11.4 µM]. As to `NC(=O)Cn1c(=O)n(CCc2ccccc2)c(=O)c2c3c(sc21)CCCC3`, the “activity change, negative = inhibition” value was 10.9%. As to `CCCCn1c(=N)n(CCOc2ccc(C)cc2)c2ccccc21`, the Potency was 10 µM (active).

As to `Cc1ccc(-c2noc(CCCC(=O)NC3CCCC3)n2)cc1`, the Potency is 7.08 µM (active). For the compound `CC(C)N(C(=O)COC(=O)c1ccccc1C(=O)c1ccc(Cl)c([N+](=O)[O-])c1)C(C)C`, the activity change, negative = inhibition was -18% [at 11.4 µM]. Regarding `CC1(C(=O)NCc2ccco2)CCN1C(=O)C1(c2ccccc2)CC1` (configuration not stated), the activity change, negative = inhibition is -4.65% [at 11.4 µM]. On the same count and under the same terms, then `CCN(CC)S(=O)(=O)c1cc(NC(=O)C2CCN(c3ncnc4sc(C)c(C)c34)CC2)ccc1Cl`, with 52%.

Take `COc1cc(/C=C/C(=O)c2ccc(C)c([N+](=O)[O-])c2)cc(OC)c1O`: the “activity change, negative = inhibition” value was -13.8%.

Turning to `O=C(Nc1cccc2cccnc12)c1csc(COCCO)n1`, the “activity change, negative = inhibition” value is 4.19%. Consider `COCCCn1c(N)c(-c2nc3ccccc3n2C)c2nc3ccccc3nc21`, for which the Potency was 17.8 µM (active). For `CCCCSc1nc(C)cc(SCC(=O)N/N=C/c2cccc(OC)c2O)n1`, the Potency was 1 µM (active). On to `CN(C)CCNC(=O)c1cccc2[nH]c(-c3ccncc3)nc12`, for which the activity change, negative = inhibition is -19.8% [at 11.4 µM]. On to `COc1cccc(CC2(CO)CCCN(Cc3[nH]c4ccc(C)cc4c3C)C2)c1` (configuration not stated), for which the “activity change, negative = inhibition” value is -14.8%. On the same count and under the same terms, then `CCn1c2ccccc2c2cc(NC(=O)COC(=O)C3CCC(=O)N3)ccc21` (configuration not stated), with 18.1%. Same read-out and setting: to `O=C(CSc1ccc2ccccc2c1)Nc1nc2ccccc2[nH]1` belongs 78.8% [at 11.4 µM]; to `OC(c1ccccc1)(c1nc(-c2ccc3ccccc3c2)cs1)C(F)(F)F` (configuration not stated), 26.4% [at 11.4 µM]. Take `Cn1c(SCC(=O)N/N=C/c2ccc([N+](=O)[O-])s2)nnc1-c1ccc(Cl)cc1`: the Potency was 15.8 µM (active).

Regarding `CC(C)C[C@H](NC(=O)c1[nH]cnc1C(=O)Nc1ccc(CNC(=O)OC(C)(C)C)cc1)C(=O)OCc1ccccc1`, the activity change, negative = inhibition is -24.4% [at 11.4 µM]. For `Cc1ccc(S(=O)(=O)/C(=C/Cl)NC(=O)c2ccccc2)cc1`, the Potency was 11.2 µM (active).

For `CN(Cc1ccccc1)C(=O)c1ccc(NC(=O)C2CCN(C(=O)OC(C)(C)C)CC2)cc1`, the Potency was 7.08 µM (active). Turning to `COc1ccc(F)cc1-c1cc(NC=O)c2ncc(-c3cccc(C(=O)N(C)C)c3)n2c1`, the activity change, negative = inhibition was -8.79% [at 11.4 µM]. On to `CN(C)CCNc1ccc(CO)c2sc3ccc(O)cc3c(=O)c12`, for which the Potency was 0.631 µM (active). On the same count and under the same terms, to `COc1ccc(CCNC(=O)c2cc(-c3cc(C)cc(C)c3O)n[nH]2)cc1OC` belongs 20 µM (active); to `CCCCCn1c(=O)c2ccccc2n2c(CCl)nnc12`, 25.1 µM (active); to `OCCNc1c2ccccc2nc2ccccc12`, 20 µM (active). For `CC(C)NC1CCC(Nc2ccnc3cc(Cl)ccc23)CC1` (configuration not stated), the Potency was 17.8 µM (active). Still for that read-out and setting: then `O=C(N/N=C/c1cc([N+](=O)[O-])ccc1O)c1cccc2cc[nH]c12`, with 2.82 µM (active). Turning to `CCCCC(=O)NC(c1ccc(OC)c(OC)c1)c1ccc2cccnc2c1O` (configuration not stated), the Potency is 2.82 µM (active).

Turning to `OCCN1CCN(C(=S)c2ccc(-c3ccccc3)cc2)CC1`, the Potency is 2.51 µM (active). For `Cc1cc(C)c2nc(N3CCCC(C(=O)N4CCN(c5ncccn5)CC4)C3)sc2c1` (configuration not stated), the Potency is 3.55 µM (active). Take `COc1cc2c(O)c3c(c(-c4ccc5c(c4)OCO5)c2cc1OC)C(=O)OC3`: the activity change, negative = inhibition is 16.4% [at 11.4 µM]. The same measure, in the same setting: then `CCOC(=O)C(=CNc1ccc2c(c1)nnn2-c1ccc(Cl)cc1)C(=O)OCC`, with 7.31%; and `CN1CCC[C@H]1CCNc1ccc2c(=O)c3ccccc3n(C)c2c1`, with 8.82%. On to `CN(C)CCNc1ncnc2c1ncn2[C@H]1CN(Cc2ccc(-c3ccccc3)cc2)C[C@@H](CO)O1`, for which the “activity change, negative = inhibition” value was -29.3%. As to `O=C(C1CCCCC1)N1CCN(c2ccnc3cc(Cl)ccc23)CC1`, the Potency was 5.01 µM (active).

On to `CC(=O)N1CCN(c2ccc(Oc3ccc([N+](=O)[O-])c(C(F)(F)F)c3)cc2)CC1`, for which the Potency was 7.94 µM (active). Regarding `CN1C/C(=C/c2cccnc2)C(=O)/C(=C/c2cccnc2)C1`, the activity change, negative = inhibition is -8.05% [at 11.4 µM].

`Cc1cc(C)nc(N/N=C2/CCCC/C2=C\c2ccccc2)n1`: the Potency is 3.16 µM (active).

Take `COc1cc(C(=O)Oc2cccc(Nc3ncnc4ccccc34)c2)cc(OC)c1OC`: the Potency is 3.98 µM (active).

Turning to `Cc1ccc(OCC(=O)N2CCN(c3nnc(-c4ccc(C)cc4)c4ccccc34)CC2)cc1`, the Potency is 2.24 µM (active). Still for that read-out and setting: to `O=C(N/N=C\c1c(O)ccc2ccccc12)c1ccc(S(=O)(=O)N2CCCCC2)cc1` belongs 1.12 µM (active); to `O=C(Nc1nc(-c2ccccn2)cs1)c1ccc(F)c(S(=O)(=O)N2CCOCC2)c1`, 1.78 µM (active).

Turning to `CCC1(c2ccccc2)ON(c2c(Br)cccc2Br)C1=O` (configuration not stated), the Potency was 17.8 µM (active).

As to `Cc1ccccc1C(=O)N1CCN(c2ccc(NC(=O)c3ccco3)cc2Cl)CC1`, the Potency is 12.6 µM (active).

With `CCC(C)n1cnc2c(c1=O)c1nc3ccccc3nc1n2-c1ccc2c(c1)OCCO2` (configuration not stated), the “activity change, negative = inhibition” value was 2.65%. In the case of `COc1ccc(O)c(/C=N/NC(=O)CCC(=O)Nc2cccc(C)c2)c1`, the Potency was 10 µM (active). Regarding `CCC(=O)NC(c1ccco1)c1cc(Br)c2cccnc2c1O` (configuration not stated), the Potency is 8.91 µM (active). Still for that read-out and setting: to `Cc1c(Cl)cccc1NC(=O)N1CCCN(c2nc(-c3ccccc3)ns2)CC1` belongs 10 µM (active).

On to `O=c1cc(Nc2ccc3c(c2)OCCO3)[nH]c(=O)n1-c1ccc(Br)cc1`, for which the “activity change, negative = inhibition” value is -20.1%. Regarding `COc1ccc(C(=O)C=CNNC(=O)c2ccc(Cl)cc2)cc1`, the Potency was 11.2 µM (active). On to `CCn1c2ccccc2c2cc(/C=N/NC(=O)c3ccc(O)cc3)ccc21`, for which the “activity change, negative = inhibition” value is -11.8%. On to `Cc1ccccc1C(=O)N1CCN(c2ccc(NC(=O)c3ccc4c(c3)OCCO4)cc2)CC1`, for which the Potency is 2.24 µM (active). For `COc1cc(C=CC(=O)c2cc(OC)c(OC)c(OC)c2)cc(OC)c1OC`, the Potency was 12.6 µM (active). Turning to `O=C(NCc1ccco1)c1nc2c(nnn2Cc2ccccc2Cl)c(=O)[nH]1`, the Potency was 1.58 µM (active).

Consider `Cc1ccc(C(C)C)c(OCc2ccc(C(=O)N/N=C/c3ccc(O)cc3O)cc2)c1`, for which the Potency was 2.51 µM (active). Consider `Cn1c(CO)cnc1S(=O)(=O)Cc1ccc([N+](=O)[O-])cc1`, for which the “activity change, negative = inhibition” value is -3.42%.
